# Source: the supplement of paper PMC10646978
# ± gives the standard deviation.
# Columns and labels:
# Settings in all cases: modulator concentration 10 µM
# [1] = tested on: RAW-Dual (murine macrophage reporter line); assay: NF-kB reporter (SEAP) activity fold change vs agonist alone; higher = enhanced NF-kB activity
# Summary of the method: (§1)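 Overnight stimulation with a PRR agonist followed pre-incubation for 1 hour at 37 °C with compound at 10 μM final. This was done in RAW-Dual murine macrophage reporter cells seeded at 50 000 per well in 384-well plates. NF-κB (SEAP, QUANTI-Blue absorbance at 620 nm) and IRF (Lucia luciferase, QUANTI-Luc luminescence) were read from the supernatant. Each reporter's fold change relative to the mean agonist-only control on the same plate was averaged over replicate plates.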
# [2] = tested on: RAW-Dual (murine macrophage reporter line); assay: IRF reporter (Lucia luciferase) activity fold change vs agonist alone; higher = enhanced IRF activity
# Summary of the method: as §1
# [3] = tested on: RAW-Dual (murine macrophage reporter line); assay: viability score (confluency relative to resting cells, overnight) (fraction); higher = more viable, active = viable (0.7 or more)
# Summary of the method: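 RAW-Dual macrophages in 384-well plates were treated overnight with compound at 10 μM final. IncuCyte imaging recorded confluency, and IncuCyte software built two confluency masks across every imaged well. The viability score expresses confluency relative to resting cells and was judged against a cutoff, which a compound met only if both masks exceeded 70% of resting cells.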
# [4] = agonist: CpG ODN 1826 0.5 ug/mL
SMILES,"NF-kB reporter [1, 4]",NF-kB reporter ([1]; agonist: LPS 0.1 ug/mL),NF-kB reporter ([1]; agonist: MPLA […]),IRF reporter ([2]; agonist: 3'3'-cGAMP 10 ug/mL),IRF reporter ([2]; agonist: LPS 0.1 ug/mL),IRF reporter ([2]; agonist: MPLA […]),viability score [3]
COc1ccc(S(=O)(=O)N2CCC(c3ccccc3)S(=O)(=O)CC2)cc1Cl (configuration not stated),0.831 ± 0.2,1.08 ± 0.082,0.978 ± 0.065,0.708 ± 0.024,1 ± 0.15,1.21 ± 0.32,0.999 (active)
NC(=O)c1cc2ccccc2oc1=NCc1ccccc1,0.907 ± 0.09,1.06 ± 0.067,0.91 ± 0.1,0.946 ± 0.023,1.16 ± 0.16,1.07 ± 0.22,1.01 (active)
CC(Oc1cccc(Cl)c1)C(=O)NCc1ccncc1 (configuration not stated),0.955 ± 0.098,1.09 ± 0.071,1.07 ± 0.091,0.985 ± 0.057,1.24 ± 0.13,0.988 ± 0.11,1.02 (active)
COc1cc2nc(N(C)CCCNC(=O)C3CCCO3)nc(N)c2cc1OC (configuration not stated) [Prestw-322],1.45 ± 0.43,0.957 ± 0.11,1.02 ± 0.068,0.695 ± 0.13,0.934 ± 0.35,0.866 ± 0.11,0.996 (active)
Cc1cc(C)n2nc(C(=O)NN=Cc3ccc(N(C)C)cc3)nc2n1,1.1 ± 0.069,1.09 ± 0.067,0.934 ± 0.084,0.996 ± 0.033,1.37 ± 0.11,1.3 ± 0.25,1.01 (active)
CN1CC[C@H](c2c(O)cc(O)c3c(=O)cc(-c4ccccc4Cl)oc23)[C@H](O)C1,0.118 ± 0.009,0.0512 ± 0.004,0.104 ± 0.01,0.0122 ± 0.0028,0.0166 ± 0.001,0.0196 ± 0.0027,0.0463 (inactive)
CC(C)(C)c1cc(CCC(=O)NN)cc(C(C)(C)C)c1O,0.8 ± 0.066,0.816 ± 0.06,0.926 ± 0.096,0.519 ± 0.022,1.15 ± 0.12,1.24 ± 0.2,1.02 (active)
O=C(NCCOc1cccc2ccccc12)Nc1cc(F)c(F)cc1Cl,0.945 ± 0.11,1.06 ± 0.14,0.854 ± 0.053,0.886 ± 0.027,1.14 ± 0.17,0.878 ± 0.24,1.01 (active)
C=CCNC1=C2C[C@@H](C)C[C@H](OC)[C@H](O)[C@@H](C)/C=C(\C)[C@H](OC(N)=O)[C@@H](OC)/C=C\C=C(/C)C(=O)NC(=CC1=O)C2=O,0.174 ± 0.0095,0.215 ± 0.021,0.413 ± 0.042,1.63 ± 0.15,3.81 ± 0.34,3.4 ± 0.71,0.493 (inactive)
CCN(CC)CCNC(=O)c1cc(S(C)(=O)=O)ccc1OC.Cl,1.02 ± 0.13,1.16 ± 0.078,0.975 ± 0.021,0.94 ± 0.056,0.989 ± 0.11,1 ± 0.13,0.998 (active)
O=S(=O)(c1ccccc1)N1CCOCC1,0.956 ± 0.057,0.992 ± 0.061,0.935 ± 0.071,0.981 ± 0.033,1.33 ± 0.21,1.15 ± 0.15,1 (active)
CCCC1CC(C(=O)NC(C(C)O)C2OC(SC)C(O)C(O)C2O)N(C)C1.Cl (configuration not stated),0.947 ± 0.073,0.93 ± 0.072,0.924 ± 0.099,0.956 ± 0.031,1.24 ± 0.11,1.32 ± 0.17,1.04 (active)
O=C(NCC1(c2ccc(F)cc2)CCOCC1)c1cnc2ccccc2n1,1.01 ± 0.05,1.1 ± 0.094,1.02 ± 0.12,1.08 ± 0.06,1.2 ± 0.093,1.42 ± 0.12,1.01 (active)
c1cncc(CSc2ccc(-c3ccncc3)nn2)c1,0.532 ± 0.17,0.711 ± 0.071,0.919 ± 0.062,0.53 ± 0.037,0.647 ± 0.079,0.58 ± 0.13,0.892 (active)
O=C(Cn1nc(S(=O)(=O)c2cccc(F)c2)ccc1=O)N1CCc2ccccc2C1,1.03 ± 0.097,1.07 ± 0.085,0.921 ± 0.053,1.02 ± 0.051,1.29 ± 0.1,1.14 ± 0.21,1 (active)
Cc1ccc(CNC(=O)CN(c2cccc3ccccc23)S(C)(=O)=O)cc1,0.97 ± 0.078,1.03 ± 0.098,0.957 ± 0.073,1.08 ± 0.031,1.47 ± 0.28,1.07 ± 0.096,1.01 (active)
CN(C)Cc1ccc(S(=O)(=O)n2ccc(/C=C/C(=O)NO)c2)cc1,0.517 ± 0.028,0.946 ± 0.11,1.25 ± 0.12,1.3 ± 0.12,1.49 ± 0.18,1.6 ± 0.36,0.334 (inactive)
CCOC(=O)C1=C(C)NC(C)=C(C(=O)OC)C1c1ccc(Cl)cc1 (configuration not stated),0.607 ± 0.14,0.448 ± 0.035,0.563 ± 0.062,1 ± 0.057,1.01 ± 0.1,1.26 ± 0.21,0.598 (inactive)
COC(=O)CCc1ccc(OCC(O)CNC(C)C)cc1 (configuration not stated) [Prestw-1137],1.06 ± 0.087,1.06 ± 0.084,1.02 ± 0.081,0.951 ± 0.043,0.911 ± 0.067,0.827 ± 0.11,1 (active)
CCN(CC)c1ccc(-c2noc(CN3CCSCC3)n2)cn1,0.986 ± 0.055,1.15 ± 0.099,0.902 ± 0.041,0.983 ± 0.059,1.15 ± 0.14,1.13 ± 0.37,1.01 (active)
Br.Cc1ccc(Sc2ccccc2N2CCNCC2)c(C)c1,0.328 ± 0.078,0.944 ± 0.11,1.78 ± 0.15,0.491 ± 0.057,1.27 ± 0.32,1.03 ± 0.12,0.527 (inactive)
Cc1cc(C)n(C2CC(=O)N(c3ccccc3)C2=O)n1 (configuration not stated),1.04 ± 0.08,0.926 ± 0.1,1.21 ± 0.2,1.05 ± 0.04,1.31 ± 0.25,1.42 ± 0.21,1.02 (active)
COc1cc2nc(N(C)CCCNC(=O)C3CCCO3)nc(N)c2cc1OC.Cl (configuration not stated),0.585 ± 0.096,0.838 ± 0.14,0.958 ± 0.056,0.382 ± 0.26,0.996 ± 0.22,1.09 ± 0.2,0.996 (active)
COC1CCN(c2ccc(C(=O)N3CC(n4cc(COc5ccccc5)nn4)C3)cc2)C1 (configuration not stated),1.17 ± 0.099,1.13 ± 0.1,0.959 ± 0.053,0.758 ± 0.043,1.12 ± 0.076,1.08 ± 0.24,0.922 (active)
O=C(O)CCCNC(=O)c1ccccc1C(=O)O,0.896 ± 0.092,0.911 ± 0.067,0.952 ± 0.093,1.04 ± 0.043,1.3 ± 0.14,1.41 ± 0.21,1.03 (active)
N#Cc1c(N=Cc2ccc(Br)cc2)sc2c1CCCC2,0.782 ± 0.075,1 ± 0.067,0.964 ± 0.033,0.896 ± 0.14,0.96 ± 0.041,1 ± 0.077,1 (active)
